ATXN viability: Viability Counterscreen for Primary qHTS for Inhibitors of ATXN expression | Potency, µM (highest dose often 56.7 µM), hits mostly cytotoxic | AID 651635, 2014 | actives 0.49% (n = 400,000) | S2 cells (HEK-293 line with an ATXN2-luciferase reporter) viability, CellTiter-Fluor protease fluorescence, 24 h; further: potency means the concentration at half of the fitted maximal effect; nearly all actives have a fitted effect of over 40% in size
TGFb inhibitor: qHTS for Inhibitors of TGF-b; HepG2 CAGA-GFP TGF-b/SMAD3 reporter, GFP fluorescence, 18 h; TGF-beta stimulated, 500 pg/mL final; Potency, µM (series often up to 46.1 µM), for the others: top-dose activity, negative = inhibition, hits mostly inhibitors; actives 1.2% (n = 410,000); AID 588855, 2011; further: potency means the concentration at half of the fitted maximal effect; on the % scale 0 is the no-effect control and ±100 the full control effect; nearly all actives have a fitted effect of over 65% in size
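Inhibition was scored as loss of TGF-beta-induced (500 pg/mL final, 18 hours, 37 degrees C) GFP in HEPG2 cells carrying a CAGA-GFP reporter, in DMEM with 1% FBS. Well GFP was summed per cell; Activity was normalised to unstimulated and stimulated DMSO wells, then concentration-response fitting.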
HepG2 viability: qHTS for Inhibitors of TGF-b: Cytotox Counterscreen. HepG2 CAGA-GFP viability, ATP luminescence, 18 h. Potency, µM (series often up to 46.1 µM), for the others: top-dose activity change, negative = cytotoxicity, actives largely listed as cytotoxic. actives 0.76% (n = 410,000). AID 588856, 2011; further: potency means the concentration at half of the fitted maximal effect
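CellTiter-Glo luminescence gave cytotoxicity after 18 hours at 37 degrees C. The cells were HepG2 CAGA-GFP in 1% FBS DMEM, stimulated with 500 pg/mL TGF-beta after compound addition. %Activity was normalised to no-cell wells (complete cell-killing) and DMSO (no toxicity), and curves were fitted and classified.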
ATXN2 expr inh: Primary qHTS for Inhibitors of ATXN expression; HEK-293 ATXN2-luciferase reporter, luminescence, 24 h; actives 0.72% (n = 360,000); Potency, µM (highest dose often 57 µM), inactives show top-dose activity change, negative = inhibition, hits mostly inhibitors; further: potency means the concentration at half of the fitted maximal effect; on the % scale 0 is the no-effect control and ±100 the full control effect; nearly all actives have a fitted effect of over 55% in size
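qHTS (up to 57 uM final) was run with 24 h compound exposure of reporter cells at 37 °C. Each well was multiplexed: SteadyGlo luminescence measured ATXN2-luciferase expression after a fluorogenic Gly-Phe-AFC viability readout (25 uM final).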
LDHA block: qHTS assay for inhibitors of human lactate dehydrogenase | actives 0.15% (n = 480,000) | activity change, % (values are at about 110 or 230 µM) | purified LDHA, NADH/diaphorase-resazurin fluorescence; active compounds read low | L-lactate dehydrogenase A chain (Homo sapiens), P00338; in the data active means activity change below about -30%; inconclusive means mostly about -25% to -30%;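 further: plate controls were DMSO wells for no effect and wells without enzyme for full effect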
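LDH5 2 nM; NADH 0.06 mM, pyruvate 0.2 mM; 200 mM Tris pH 7.4, EDTA, Tween-20; 5 min RT. Detection: diaphorase 0.133 mg/mL + resazurin 37 µM, fluorescence ex540/em590 at 0 and 20 min; normalized to enzyme-free and DMSO wells.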
mIDH1 inhibitor: qHTS for Inhibitors of mutant isocitrate dehydrogenase 1 (IDH1): qHTS; Isocitrate dehydrogenase [NADP] cytoplasmic (Homo sapiens), O75874; IDH1-R132H enzyme, NADPH consumption, diaphorase/resazurin fluorescence; Potency, µM (top dose mostly 76.6 µM), inactives show at the highest dose activity change, negative = inhibition, usual class: inhibitors; actives 0.093% (n = 390,000); AID 602179, 2012; further: potency means the concentration at half of the fitted maximal effect; on the % scale 0 is the no-effect control and ±100 the full control effect; nearly all actives have a fitted effect of over 65% in size
Target sequence (O75874 whole entry R132H, stated change not applied): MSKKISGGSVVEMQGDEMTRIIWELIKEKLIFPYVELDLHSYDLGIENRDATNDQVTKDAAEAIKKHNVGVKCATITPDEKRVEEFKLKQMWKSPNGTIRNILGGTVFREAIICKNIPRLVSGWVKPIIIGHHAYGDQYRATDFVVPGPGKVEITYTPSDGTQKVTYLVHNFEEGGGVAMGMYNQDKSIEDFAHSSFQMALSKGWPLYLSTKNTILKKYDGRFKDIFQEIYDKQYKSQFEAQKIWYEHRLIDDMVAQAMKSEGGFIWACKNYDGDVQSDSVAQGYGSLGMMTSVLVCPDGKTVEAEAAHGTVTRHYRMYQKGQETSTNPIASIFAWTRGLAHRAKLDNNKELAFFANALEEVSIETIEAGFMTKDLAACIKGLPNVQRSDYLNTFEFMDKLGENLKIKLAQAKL
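IDH1-R132H (0.5 ug/mL dispensed) in pH 7.5 Tris buffer was preincubated 30 min with compound, then given a substrate mix of 0.016 mM NADPH and 2 mM alpha-KG for 80 min at room temperature; remaining NADPH was read by diaphorase/resazurin fluorescence.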
The depositor's hits bear a star; i = inactive; ? = inconclusive; · = not tested or not shown; [ ] = remark or other dose. An excerpt weighted towards active compounds, which were near 2.2% of everything screened. Unless noted, the call rests on the fitted dose curve; in most records, active means well fitted curve in the direction sought with a large enough effect; inconclusive means small, poorly fitted or top-dose-only effect, or another doubt; inactive means no such curve, though single readings can be large; an effect the other way counts as inactive or inconclusive.

SMILES | ATXN viability | TGFb inhibitor | HepG2 viability | ATXN2 expr inh | LDHA block | mIDH1 inhibitor
O=C(N[C@@H](Cc1ccccc1)C(=O)CCl)OCc1ccccc1 | 16µM* | ? | -76% | 28µM* | -3 | -6%
CCc1nc2ccc(C(=O)N3CCN(c4ccccc4)CC3)cn2c1N(C)CCCc1ccccc1 | ? | ? | 16µM* | -13% | -3 | ·
Cc1cc(N=Nc2c(O)c3ccccc3[nH]c2=O)ccc1N=Nc1ccc(C(=O)N(C)C)cc1 | i | 13µM* | -75% | · | -1 | -4%
Nc1c(C(=O)Nc2ccccc2)sc2nc(N3CCOCC3)c3c(c12)CCCC3 | · | 2% | 1% | · | 1 | -4%
O=[N+]([O-])c1ccc(Sc2cccc[n+]2[O-])c2nonc12 | · | 1.3µM* | -115% | 5.3µM* | 54 | 8%
CCCCNCC1C(Oc2ccc(Cl)cc2)C(=O)N1c1ccccc1C (centres undefined) | i | 14µM* | 16µM* | -22% | 0 | -5%
CCN(c1ccccc1)S(=O)(=O)c1ccc(OC)c(NC(=O)Cn2cnc3c2c(=O)n(C)c(=O)n3C)c1 | i | 2.8µM* | 21% | 27% | -1 | 6%
O=C1NC[C@H](c2ccccc2)OC(=O)[C@@H](Cc2ccc(F)cc2)C/C=C\C[C@H]1CC(=O)N(CCO)Cc1ccccc1 | ? | ? | -116% | -20% | 7 | 7%
COc1cc(-c2nc(-c3ccccc3)c(-c3ccc(Br)cc3)[nH]2)cc(OC)c1O | ? | 13µM* | -70% | ? | 15 | -3%
O=C(CCl)Nc1cccc(Oc2cnccn2)c1 | 22µM* | 16µM* | -97% | ? | 0 | 0%
O=C(COc1ccccc1-c1ccccc1)NCc1ccco1 | i | -6% | -8% | 20% | -9 | -1%
O=C(CCCNc1nc(Cl)nc2nc[nH]c12)NC1CC1 | · | · | · | · | -2 | ·
O=C(NC1CCCCC1)C(c1ccco1)N(C(=O)c1csnn1)c1cccc(F)c1 (centres undefined) | i | 3% | 9% | -4% | -1 | -5%
O=C(C[C@@H]1C[C@H]2c3cc(NC(=O)C4CCC4)ccc3O[C@H]2[C@@H](CO)O1)NCc1ccc(-c2ccccc2)cc1 | ? | ? | 16µM* | ? | -3 | 8%
CCCN1C(=O)c2[nH]nc(-c3cccc(OC)c3)c2C1c1ccccn1 (centres undefined) | · | ? | -11% | · | -3 | 4%
C#CCOCCOCCOCCNc1nc(N2CCN(C(=O)[C@H]([C@@H](C)O)n3cc(CCCCN)nn3)CC2)nc(N2CCN(C(=O)[C@H]([C@@H](C)CC)n3cc(CCCCN)nn3)CC2)n1 | i | 6% | 11% | 4% | -1 | -5%
COc1ccc(Cn2c(-c3ccc(C)cc3)c[n+]3ccccc23)cc1 | ? | ? | -28% | 17µM* | -10 | -1%
Nc1c(Br)c(=O)[nH]c(=O)n1-c1ccc(F)cc1 | i | 1% | -3% | -2% | -3 | 0%
Cc1ccc(N2C(=O)CCSC23C(=O)N(Cc2ccc(F)cc2)c2ccccc23)cc1 (centres undefined) | · | ? | -63% | · | -9 | ?
O=C(COC(=O)c1cc(S(=O)(=O)Nc2ccccc2Cl)ccc1O)Nc1nc2ccccc2s1 | i | -7% | 4% | -1% | -9 | -4%
COc1ccc2oc(C(=O)NCCc3ccccc3)c(C)c2c1 | i | -1% | -9% | 4.5µM* | -12 | 0%
Cn1nc(-c2ccccc2)nc1-c1ccccc1 | i | 23% | 5% | 46% | -6 | 4%
COc1cccc(CN2C(=O)N(c3ccc(C)cc3C)S(=O)(=O)c3ccccc32)c1 | · | · | · | · | -3 | ·
CN(C)CCNc1cccc2sc3ccc(O)cc3c(=O)c12 | i | 4.5µM* | -58% | 18µM* | 0 | ·
O=c1c2ccccc2cnn1-c1nc2ccccc2[nH]1 | i | -22% | 2µM* | 0.56µM* | -2 | 15%
SMILES | ATXN viability | TGFb inhibitor | HepG2 viability | ATXN2 expr inh | LDHA block | mIDH1 inhibitor
Cc1cccc(NC(=O)C(C)Sc2ncnc3sccc23)c1 (centres undefined) | i | -9% | -29% | · | 0 | 2%
COc1cccc(Nc2nc(C(N)C(C)C)cs2)n1 (centres undefined) | i | -6% | -18% | -6% | -3 | ·
Cn1cc(-c2csc(C(C)(O)c3cccnc3)n2)cn1 (centres undefined) | i | 7% | 2.2µM* | 0% | 0 | ·
CC1CCc2nc(NC(=O)CCSc3ccccc3)sc2C1 (centres undefined) | i | -11% | -10% | -2% | -17 | 8%
C/C(=N\NC(=O)c1ccccc1)c1ccccc1F | i | 20% | 13% | 73% | -5 | -4%
CCOC(=O)c1sc2nc(CSc3ccccc3)nc(N3CCCN(C)CC3)c2c1C | 35µM* | -8% | -15% | · | -15 | -4%
CCS(=O)(=O)c1ncc(Cl)c(C(=O)Nc2c(C(=O)Nc3cccc(C)c3)oc3ccccc23)n1 | ? | 0.89µM* | -20% | 8% | -2 | -19%
CC1CCCCC12NC(=O)N(CC(=O)OCc1ccccc1Cl)C2=O (centres undefined) | i | 3% | 17% | -7% | -4 | 6%
Cc1ccc(/C=C2\SC(=S)N(CCCC(=O)Nc3ccc(O)cc3)C2=O)cc1 | i | -23% | -20% | 10µM* | -6 | -3%
CCCCCCC[n+]1ccc(/C=C/c2c(C)[nH]c3ccccc23)c2ccccc21 | · | 13µM* | -114% | · | · | ·
CCc1ccc(CNc2ccc(O)cc2)cc1 | i | 8.9µM* | 13µM* | -12% | 22 | 18%
COc1ccc2oc(-c3ccc(C)c(NC(=O)c4cccnc4)c3)nc2c1 | i | 0% | -4% | 7% | -4 | 2%
COc1cccc(N=Nc2ccc(O)c3ncccc23)c1 | 16µM* | ? | -9% | ? | 11 | -8%
CCCN(CCC)CCCNC(=O)c1cnn(-c2ccc(F)cc2)c1-n1cccc1 | i | -5% | -20% | -18% | -1 | -4%
O=C(N/N=C/c1cc(Br)c(O)c(Br)c1O)c1cccnc1 | ? | -5% | 0% | · | 8 | 6%
c1ccc(C2OCCN2c2ccccc2)cc1 (centres undefined) | i | 18% | -4% | 5% | -3 | 6%

Screening results from PubChem BioAssay.
